Experimental data reported in the supplement of paper PMC10849652.
The full data set covers some 7,900 targets. This sample favours those with a hit. About 0.6% of all pairs of compound and target were hits.

Assays:
Test in all cases: log2 fold change, soluble protein after heating vs DMSO (PISA); higher = thermal stabilisation; K562 cells, 10 uM, 30 min; active = over 0.2 and 3.5 SD of the protein, either way, in both replicates (recomputed)
[1] = compound: C1=CC=C(C=C1)[C@H](COC2=CC3=C(C=C2)NC(=O)N3)NC(=O)C4=CC=CN(C4=O)CC5=CC(=C(C=C5)F)F
Method in brief: (§1)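 Soluble protein was quantified by TMTpro 16plex LC-MS/MS after channel sums were equalised. It was obtained as the supernatant after 21,000xg for 90 min from pooled aliquots of K562 cells (2×10^6 cells/mL, 10 μM compound, 30 min) heated for 3 min across 48°C-58°C and extracted in PBS with 0.5% NP-40 at 4°C. Thermal stability values are relative to control samples and come from duplicates. They are given as log2 fold changes.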

[2] = compound: CC1=C(SC2=C1C(=N[C@H](C3=NN=C(N32)C)CC(=O)N)C4=CC=C(C=C4)Cl)C
Method in brief: as §1

[3] = compound: CC1=C2C(=CC=C1)N=C(N(C2=O)C3=CC=CC=C3C)CN4C=NC5=C(N=CN=C54)N
Method in brief: as §1

[4] = compound: Cc1sc2c(c1C)C(c1ccc(Cl)cc1)=N[C@@H](CC(=O)OC(C)(C)C)c1nnc(C)n1-2
Method in brief: as §1

[5] = compound: c1ccc([C@@H]2C[C@H]2NC2CCNCC2)cc1
Method in brief: as §1

Measured: log2 fold change

TBC1D24 (UniProt Q9ULP9)
inactive: [1] -0.108 | [2] 0.152 | [3] 0.02 | [4] -0.029 | [5] -0.061

SSB (UniProt P05455)
inactive: [1] -0.02 | [2] 0.088 | [3] 0.014 | [4] 0.007 | [5] 0.055

TAF9 (UniProt Q16594)
inactive: [1] 0.046 | [2] -0.043 | [3] -0.114 | [4] 0.049 | [5] 0.019

SRSF4 (UniProt Q08170)
inactive: [1] 0.09 | [2] -0.166 | [3] -0.124 | [4] 0.073 | [5] 0.096

SOAT1 (UniProt P35610)
inactive: [1] -0.023 | [2] 0.037 | [3] 0.071 | [5] 0.001
active: [4] 0.802

TIMM13 (UniProt Q9Y5L4)
Sequence of UniProt Q9Y5L4 (Q9Y5L4 whole entry, looked up): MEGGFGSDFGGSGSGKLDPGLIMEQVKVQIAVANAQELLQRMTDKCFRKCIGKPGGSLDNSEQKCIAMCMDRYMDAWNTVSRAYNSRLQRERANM
inactive: [1] -0.049 | [2] 0.049 | [3] 0.012 | [4] -0.035 | [5] 0.013

SQSTM1 (UniProt Q13501)
inactive: [1] 0 | [2] 0.097 | [3] -0.128 | [4] 0.096 | [5] 0.012

SMAD9 (UniProt O15198)
inactive: [1] -0.104 | [2] 0.094 | [3] -0.001 | [4] 0.076 | [5] -0.054

SRC isoform 2 (UniProt P12931)
inactive: [1] 0.016 | [2] 0.181 | [3] 0.125 | [4] 0.042 | [5] 0.003

SURF1 (UniProt Q15526)
inactive: [1] -0.015 | [2] -0.018 | [3] 0.15 | [4] -0.101 | [5] 0.063

SPECC1 (UniProt Q5M775)
inactive: [1] -0.017 | [2] -0.087 | [3] 0.105 | [4] -0.012 | [5] 0.037

SPAG9 isoform 4 (UniProt O60271)
inactive: [1] 0.15 | [2] 0.006 | [3] -0.048 | [4] 0.028 | [5] 0.025

SRRM2 (UniProt Q9UQ35)
Sequence of UniProt Q9UQ35 (Q9UQ35 whole entry, looked up): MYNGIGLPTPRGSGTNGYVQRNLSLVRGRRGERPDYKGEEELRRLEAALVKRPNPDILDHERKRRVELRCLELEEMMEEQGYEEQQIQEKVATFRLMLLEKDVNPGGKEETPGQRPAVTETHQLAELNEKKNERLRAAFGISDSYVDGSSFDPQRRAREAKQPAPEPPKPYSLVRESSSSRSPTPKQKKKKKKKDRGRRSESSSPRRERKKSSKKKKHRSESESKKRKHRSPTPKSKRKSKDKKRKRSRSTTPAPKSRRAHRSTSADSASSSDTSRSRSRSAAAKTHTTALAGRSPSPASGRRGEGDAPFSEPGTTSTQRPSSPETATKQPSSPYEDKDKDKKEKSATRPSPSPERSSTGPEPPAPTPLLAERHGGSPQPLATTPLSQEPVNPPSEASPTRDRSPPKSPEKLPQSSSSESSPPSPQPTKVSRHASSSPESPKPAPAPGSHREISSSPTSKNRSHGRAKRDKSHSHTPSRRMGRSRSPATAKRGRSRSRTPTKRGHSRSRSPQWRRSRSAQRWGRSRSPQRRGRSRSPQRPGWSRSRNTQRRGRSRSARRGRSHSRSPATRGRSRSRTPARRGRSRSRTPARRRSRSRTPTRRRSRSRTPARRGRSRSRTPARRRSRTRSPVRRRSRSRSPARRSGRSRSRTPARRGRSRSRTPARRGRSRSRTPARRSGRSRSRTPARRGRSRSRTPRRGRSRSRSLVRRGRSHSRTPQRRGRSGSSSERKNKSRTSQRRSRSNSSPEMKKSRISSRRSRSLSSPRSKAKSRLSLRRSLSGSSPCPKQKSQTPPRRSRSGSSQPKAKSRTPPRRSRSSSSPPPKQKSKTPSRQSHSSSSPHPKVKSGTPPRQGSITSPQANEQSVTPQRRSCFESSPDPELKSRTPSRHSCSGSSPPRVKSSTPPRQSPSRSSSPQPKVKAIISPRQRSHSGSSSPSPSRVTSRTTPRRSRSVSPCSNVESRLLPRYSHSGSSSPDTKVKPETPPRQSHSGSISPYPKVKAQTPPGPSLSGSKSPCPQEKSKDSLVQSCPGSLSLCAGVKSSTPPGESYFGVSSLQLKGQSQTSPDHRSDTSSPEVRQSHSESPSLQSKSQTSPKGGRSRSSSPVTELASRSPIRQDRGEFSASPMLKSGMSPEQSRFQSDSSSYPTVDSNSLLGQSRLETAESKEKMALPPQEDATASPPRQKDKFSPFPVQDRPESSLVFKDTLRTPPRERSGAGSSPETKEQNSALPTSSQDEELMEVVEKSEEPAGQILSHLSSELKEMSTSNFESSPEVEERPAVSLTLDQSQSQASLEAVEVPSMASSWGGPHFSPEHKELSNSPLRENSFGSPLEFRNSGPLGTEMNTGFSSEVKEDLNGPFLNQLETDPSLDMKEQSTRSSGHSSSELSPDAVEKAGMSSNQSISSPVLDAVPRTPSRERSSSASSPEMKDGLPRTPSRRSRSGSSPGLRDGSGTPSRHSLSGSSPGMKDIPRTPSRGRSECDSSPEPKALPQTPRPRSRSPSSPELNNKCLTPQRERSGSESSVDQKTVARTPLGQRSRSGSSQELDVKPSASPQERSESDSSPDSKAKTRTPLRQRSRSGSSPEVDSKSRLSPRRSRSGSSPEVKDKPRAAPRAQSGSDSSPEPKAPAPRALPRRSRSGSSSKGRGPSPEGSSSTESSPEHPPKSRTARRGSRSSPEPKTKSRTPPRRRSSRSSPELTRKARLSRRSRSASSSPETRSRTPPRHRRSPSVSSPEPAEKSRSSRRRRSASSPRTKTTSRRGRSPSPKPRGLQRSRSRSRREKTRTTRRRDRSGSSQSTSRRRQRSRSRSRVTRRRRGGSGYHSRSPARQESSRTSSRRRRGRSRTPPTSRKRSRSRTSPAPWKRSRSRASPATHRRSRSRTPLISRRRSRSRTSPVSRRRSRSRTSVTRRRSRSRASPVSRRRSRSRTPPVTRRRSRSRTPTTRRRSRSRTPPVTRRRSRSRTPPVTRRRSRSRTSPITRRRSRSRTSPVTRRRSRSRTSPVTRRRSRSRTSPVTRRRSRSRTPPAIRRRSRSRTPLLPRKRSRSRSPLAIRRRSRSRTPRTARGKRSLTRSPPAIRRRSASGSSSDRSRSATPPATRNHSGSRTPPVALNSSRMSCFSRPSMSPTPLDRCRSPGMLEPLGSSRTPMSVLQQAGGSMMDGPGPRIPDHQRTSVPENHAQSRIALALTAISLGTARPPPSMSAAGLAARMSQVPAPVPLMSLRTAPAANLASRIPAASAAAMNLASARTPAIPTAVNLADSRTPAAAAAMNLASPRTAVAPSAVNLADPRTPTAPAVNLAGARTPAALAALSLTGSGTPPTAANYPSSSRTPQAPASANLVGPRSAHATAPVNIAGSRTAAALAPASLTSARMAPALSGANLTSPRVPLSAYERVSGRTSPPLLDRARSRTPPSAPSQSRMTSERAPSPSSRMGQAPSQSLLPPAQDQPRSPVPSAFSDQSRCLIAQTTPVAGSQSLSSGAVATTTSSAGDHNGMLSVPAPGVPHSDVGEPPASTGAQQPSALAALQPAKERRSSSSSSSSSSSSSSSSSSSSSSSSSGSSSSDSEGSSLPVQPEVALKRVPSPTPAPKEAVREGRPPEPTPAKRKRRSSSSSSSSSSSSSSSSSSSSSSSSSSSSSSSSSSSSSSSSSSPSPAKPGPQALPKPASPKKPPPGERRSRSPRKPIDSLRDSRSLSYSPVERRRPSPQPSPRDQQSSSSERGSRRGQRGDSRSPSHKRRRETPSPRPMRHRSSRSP
inactive: [1] -0.005 | [2] -0.015 | [3] 0 | [4] 0.05 | [5] 0.037

STAM2 (UniProt O75886)
inactive: [1] -0.015 | [2] 0.005 | [3] 0.014 | [4] 0.016 | [5] -0.001

TIMM21 (UniProt Q9BVV7)
Sequence of UniProt Q9BVV7 (Q9BVV7 whole entry, looked up): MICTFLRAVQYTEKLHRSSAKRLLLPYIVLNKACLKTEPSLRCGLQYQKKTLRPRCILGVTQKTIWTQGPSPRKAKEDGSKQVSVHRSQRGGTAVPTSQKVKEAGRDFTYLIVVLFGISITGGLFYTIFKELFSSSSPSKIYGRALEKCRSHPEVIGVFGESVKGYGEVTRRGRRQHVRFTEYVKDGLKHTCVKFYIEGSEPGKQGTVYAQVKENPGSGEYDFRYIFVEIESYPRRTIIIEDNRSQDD
inactive: [1] -0.02 | [2] 0.052 | [3] 0.024 | [4] 0.004 | [5] -0.048

STX7 (UniProt O15400)
Sequence of UniProt O15400 (O15400 whole entry, looked up): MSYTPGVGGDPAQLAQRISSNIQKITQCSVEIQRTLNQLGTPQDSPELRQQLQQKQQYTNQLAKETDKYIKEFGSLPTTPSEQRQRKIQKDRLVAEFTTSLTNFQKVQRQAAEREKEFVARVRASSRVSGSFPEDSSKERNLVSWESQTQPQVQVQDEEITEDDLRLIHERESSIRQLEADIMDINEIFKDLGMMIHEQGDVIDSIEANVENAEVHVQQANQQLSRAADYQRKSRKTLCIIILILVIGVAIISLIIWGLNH
inactive: [1] 0.023 | [2] 0.01 | [3] 0.027 | [4] -0.011 | [5] -0.011

STXBP5 (UniProt Q5T5C0)
inactive: [1] -0.011 | [2] 0.017 | [3] 0.15 | [4] -0.04 | [5] -0.027

STK11IP (UniProt Q8N1F8)
inactive: [1] 0.035 | [2] 0.026 | [3] -0.02 | [4] 0.05 | [5] -0.048

SLIRP (UniProt Q9GZT3)
inactive: [1] -0.038 | [2] -0.073 | [3] 0.01 | [4] -0.016 | [5] 0.042

TAMM41 isoform 3 (UniProt Q96BW9)
inactive: [1] -0.012 | [2] 0.1 | [3] 0.09 | [4] -0.06 | [5] 0.001

SLC30A10 (UniProt Q6XR72)
inactive: [1] 0.066 | [2] -0.005 | [3] 0.113 | [4] -0.003 | [5] 0.059

SUN2 (UniProt Q9UH99)
inactive: [1] 0.029 | [2] -0.004 | [3] -0.025 | [4] 0.025 | [5] -0.015

SRPRA (UniProt P08240)
inactive: [1] 0.001 | [2] -0.032 | [3] 0.031 | [4] -0.061 | [5] -0.038

TARBP1 (UniProt Q13395)
inactive: [1] -0.058 | [2] 0.048 | [3] 0.081 | [4] -0.073 | [5] -0.027

TELO2 (UniProt Q9Y4R8)
Sequence of UniProt Q9Y4R8 (Q9Y4R8 whole entry, looked up): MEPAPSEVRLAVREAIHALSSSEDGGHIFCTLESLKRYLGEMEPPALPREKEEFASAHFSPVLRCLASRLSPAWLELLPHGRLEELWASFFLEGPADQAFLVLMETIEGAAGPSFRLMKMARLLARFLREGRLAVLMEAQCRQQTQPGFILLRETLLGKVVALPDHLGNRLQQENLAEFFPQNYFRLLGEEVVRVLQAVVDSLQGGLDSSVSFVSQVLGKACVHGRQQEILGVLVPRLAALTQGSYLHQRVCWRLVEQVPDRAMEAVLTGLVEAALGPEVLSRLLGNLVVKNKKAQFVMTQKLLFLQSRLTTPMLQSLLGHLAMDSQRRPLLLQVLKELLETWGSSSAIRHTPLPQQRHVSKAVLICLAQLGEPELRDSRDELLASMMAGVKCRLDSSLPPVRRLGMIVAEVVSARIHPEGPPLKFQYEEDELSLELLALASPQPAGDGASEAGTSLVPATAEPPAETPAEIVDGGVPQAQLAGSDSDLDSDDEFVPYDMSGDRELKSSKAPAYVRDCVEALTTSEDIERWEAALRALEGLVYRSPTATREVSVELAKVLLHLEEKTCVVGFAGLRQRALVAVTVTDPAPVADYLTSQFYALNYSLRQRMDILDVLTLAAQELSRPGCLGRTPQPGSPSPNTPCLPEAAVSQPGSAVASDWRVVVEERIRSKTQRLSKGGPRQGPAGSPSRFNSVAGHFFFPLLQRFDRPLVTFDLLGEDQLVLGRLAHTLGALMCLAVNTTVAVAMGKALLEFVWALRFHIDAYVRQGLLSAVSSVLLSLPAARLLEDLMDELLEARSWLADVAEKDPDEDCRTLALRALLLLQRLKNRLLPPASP
inactive: [1] -0.031 | [2] -0.05 | [3] 0.037 | [4] 0.039 | [5] 0.005

SNUPN (UniProt O95149)
inactive: [1] -0.027 | [2] 0.051 | [3] 0.067 | [4] 0.03 | [5] 0.021

TECR (UniProt Q9NZ01)
inactive: [1] -0.015 | [2] 0.049 | [3] 0.033 | [4] -0.046 | [5] 0

STX17 (UniProt P56962)
inactive: [1] 0.03 | [2] 0.006 | [3] 0.029 | [4] 0.004 | [5] -0.058

STK25 (UniProt O00506)
inactive: [1] -0.022 | [2] 0.111 | [3] 0.015 | [4] -0.019 | [5] -0.016

SLC25A38 (UniProt Q96DW6)
inactive: [1] 0.014 | [2] 0.034 | [3] -0.035 | [4] -0.035 | [5] 0.014

SMC5 (UniProt Q8IY18)
inactive: [1] 0.017 | [2] 0.045 | [3] -0.006 | [4] -0.028 | [5] -0.005

SULT1A1 (UniProt P50225)
inactive: [1] -0.083 | [2] 0.064 | [3] -0.021 | [4] -0.06 | [5] -0.066

SUGP1 (UniProt Q8IWZ8)
inactive: [1] 0 | [2] -0.001 | [3] 0.066 | [4] -0.046 | [5] 0.019

TIPRL (UniProt O75663)
Sequence of UniProt O75663 (O75663 whole entry, looked up): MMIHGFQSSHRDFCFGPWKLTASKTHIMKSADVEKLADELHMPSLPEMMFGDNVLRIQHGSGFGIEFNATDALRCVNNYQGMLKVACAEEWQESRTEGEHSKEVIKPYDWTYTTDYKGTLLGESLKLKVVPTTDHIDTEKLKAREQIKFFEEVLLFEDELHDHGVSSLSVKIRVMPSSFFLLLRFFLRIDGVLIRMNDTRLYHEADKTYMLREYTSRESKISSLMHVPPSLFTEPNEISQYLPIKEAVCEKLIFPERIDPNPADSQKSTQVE
inactive: [1] -0.078 | [2] 0.07 | [3] 0.083 | [4] 0.001 | [5] -0.007

SRSF11 (UniProt Q05519)
inactive: [1] 0.008 | [2] 0.037 | [3] 0.044 | [4] -0.082 | [5] -0.028

TBK1 (UniProt Q9UHD2)
inactive: [1] -0.014 | [2] 0.007 | [3] 0.041 | [4] 0.011 | [5] -0.049

SMARCAD1 isoform 2 (UniProt Q9H4L7)
inactive: [1] -0.029 | [2] 0.071 | [3] 0.214 | [4] -0.129 | [5] 0.004

STARD7 (UniProt Q9NQZ5)
inactive: [1] -0.018 | [2] 0.075 | [3] 0.145 | [4] 0.063 | [5] -0.017

SPAST (UniProt Q9UBP0)
inactive: [1] -0.057 | [2] 0.026 | [3] 0.117 | [4] -0.016 | [5] -0.085

SNX6 (UniProt Q9UNH7)
inactive: [1] -0.037 | [2] 0.039 | [3] 0.053 | [4] 0.012 | [5] -0.11

SLC9A6 isoform 2 (UniProt Q92581)
inactive: [1] -0.007 | [2] 0.066 | [3] 0.068 | [4] -0.014 | [5] 0.047

SPPL2B (UniProt Q8TCT7)
inactive: [1] 0.039 | [2] 0.132 | [3] 0.049 | [4] 0.024 | [5] -0.022

TCOF1 isoform 6 (UniProt Q13428)
inactive: [1] 0.209 | [2] 0.151 | [3] -0.251 | [4] 0.271 | [5] 0.029

SPINDOC (UniProt Q9BUA3)
inactive: [1] 0.03 | [2] 0.02 | [3] -0.066 | [4] 0.145 | [5] 0.041

SRSF7 (UniProt Q16629)
inactive: [1] 0.136 | [2] -0.171 | [3] -0.093 | [4] 0.209 | [5] 0.055

STXBP2 isoform 3 (UniProt Q15833)
inactive: [1] -0.15 | [2] -0.05 | [3] 0.071 | [4] 0.031 | [5] -0.03

TATDN2 (UniProt Q93075)
inactive: [1] -0.044 | [2] -0.067 | [3] -0.037 | [4] 0.069 | [5] 0.071

SLC7A6 (UniProt Q92536)
Sequence of UniProt Q92536 (Q92536 whole entry, looked up): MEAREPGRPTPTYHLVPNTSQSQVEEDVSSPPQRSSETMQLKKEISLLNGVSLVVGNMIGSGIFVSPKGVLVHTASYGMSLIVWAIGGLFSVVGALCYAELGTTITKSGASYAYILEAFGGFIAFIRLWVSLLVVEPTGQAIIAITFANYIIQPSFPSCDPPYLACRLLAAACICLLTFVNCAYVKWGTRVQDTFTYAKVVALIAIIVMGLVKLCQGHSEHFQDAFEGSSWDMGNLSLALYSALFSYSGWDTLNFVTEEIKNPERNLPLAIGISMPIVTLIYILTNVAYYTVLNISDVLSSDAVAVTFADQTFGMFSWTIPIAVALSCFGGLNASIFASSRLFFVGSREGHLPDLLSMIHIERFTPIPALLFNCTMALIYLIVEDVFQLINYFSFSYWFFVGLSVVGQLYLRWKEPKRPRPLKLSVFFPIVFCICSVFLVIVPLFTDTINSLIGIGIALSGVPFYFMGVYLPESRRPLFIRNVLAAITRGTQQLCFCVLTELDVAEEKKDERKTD
inactive: [1] -0.063 | [2] 0.023 | [3] 0.053 | [4] 0.012 | [5] 0.06

TAX1BP1 (UniProt Q86VP1)
inactive: [1] -0.008 | [2] 0.09 | [3] 0.042 | [4] 0.029 | [5] -0.007

SRSF2 (UniProt Q01130)
inactive: [1] 0.008 | [2] -0.047 | [3] -0.052 | [4] 0.061 | [5] 0.143

SLK isoform 2 (UniProt Q9H2G2)
inactive: [1] 0.016 | [2] 0.034 | [3] 0.042 | [4] 0.021 | [5] -0.005

SMG1 (UniProt Q96Q15)
inactive: [1] -0.104 | [2] 0.003 | [3] -0.004 | [4] 0.02 | [5] -0.071

SRP72 (UniProt O76094)
inactive: [1] -0.068 | [2] -0.016 | [3] 0.047 | [4] 0.097 | [5] -0.016
